# Screening results as filed in PubChem BioAssay.
# Rows were chosen to be rich in hits. Some 11% of all compounds tested hit in one or more screens of this group.
# PNC assembly inh: blocks assembly of the perinucleolar compartment; 3.1% of 140,000 active; PC3M PTB-GFP, PNC prevalence imaging, 16 h; stronger effect = lower value; activity change (PNC), negative = inhibition, % at 10 µM;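 active means readout at or below -70, meaning at least 70% loss of cells showing the perinucleolar compartment, a nuclear body marking cancer cells; inconclusive means readout between -30 and a set limit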;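 further: plate controls were DMSO wells for no effect and camptothecin positive control wells for full effect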
#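 Read-out is percentage of cells bearing a perinucleolar compartment, from automated 20x imaging of fixed, Hoechst-stained PC3M PTB-GFP cells. Cells were seeded 4 h, then exposed 16 h to compound (23 nl of library stock) in duplicate plates.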
# CBFb-RUNX1 inh: CBF-beta/RUNX1 interaction disruption | AlphaScreen CBFb-His/RUNX1-biotin binding, biochemical | Potency, µM (highest dose often 59.8 µM), without a hit: at the highest dose activity, negative = inhibition, most hits filed as inhibitors | 230,000 tested, under 10 active | AID 1477; further: % of control where 0% means no effect
#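 Proteins preincubated together for 20 min at RT before compound addition; 15 min later, nickel and streptavidin beads were added and left 90 min prior to AlphaScreen measurement.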
# HTT cytoprotect: protects HTT-Q103 PC12 cells, measured by ATP. PC12 HTT-Q103 induced, cytoprotection, ATP luminescence, 40 h. Potency, µM (series often up to 56.4 µM), without a hit: cytoprotection (ATP increase), usual class: activators. 0.14% of 230,000 active. AID 1471; further: potency means the concentration at half of the fitted maximal effect; % of control where 0% means no effect; nearly all actives have a fitted effect of over 45% in size
#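 Compounds were screened for protection of PC12 cells against cell death after tebufenozide induction (100 nM final) of mutant Huntingtin exon 1 (Q103) fused to GFP.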
# HttQ103 aggreg: mutant huntingtin aggregation inhibition. PC12 HttQ103-GFP aggregates, Acumen cytometry, 40 h. Potency, µM (highest dose often 46.1 µM), for inactives: at the highest dose activity change, negative = inhibition, actives largely listed as inhibitors. 1.1% of 220,000 active. AID 1688; further: potency means the concentration at half of the fitted maximal effect; on the % scale 0 is the no-effect control and ±100 the full control effect; nearly all actives have a fitted effect of over 60% in size
#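 Ecdysone-promoter PC12 model expressing HTT exon 1 Q103 fused to GFP, induced by tebufenozide at 100 nM final. Compounds titrated; aggregates sized 1–25 µm scored on a 488 nm laser cytometer.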
# ALDH1A1 inh: ALDH1A1 (human) enzyme inhibition; P00352; 7.3% of 220,000 active; AID 1030; Potency, µM (highest dose often 75.3 µM), inactives show top-dose activity, negative = inhibition, hits mostly inhibitors; Purified ALDH1A1, NADH fluorescence, propionaldehyde substrate; active means well fitted inhibition curve with a large enough effect, not every such curve was filed as active; inconclusive means small, poorly fitted or top-dose-only effect, or another doubt; inactive means no such curve, though single readings can be large or run the other way;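 further: potency means the concentration at half of the fitted maximal effect; plate controls were no enzyme wells and a reference inhibitor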
# Target sequence (P00352 whole entry, looked up): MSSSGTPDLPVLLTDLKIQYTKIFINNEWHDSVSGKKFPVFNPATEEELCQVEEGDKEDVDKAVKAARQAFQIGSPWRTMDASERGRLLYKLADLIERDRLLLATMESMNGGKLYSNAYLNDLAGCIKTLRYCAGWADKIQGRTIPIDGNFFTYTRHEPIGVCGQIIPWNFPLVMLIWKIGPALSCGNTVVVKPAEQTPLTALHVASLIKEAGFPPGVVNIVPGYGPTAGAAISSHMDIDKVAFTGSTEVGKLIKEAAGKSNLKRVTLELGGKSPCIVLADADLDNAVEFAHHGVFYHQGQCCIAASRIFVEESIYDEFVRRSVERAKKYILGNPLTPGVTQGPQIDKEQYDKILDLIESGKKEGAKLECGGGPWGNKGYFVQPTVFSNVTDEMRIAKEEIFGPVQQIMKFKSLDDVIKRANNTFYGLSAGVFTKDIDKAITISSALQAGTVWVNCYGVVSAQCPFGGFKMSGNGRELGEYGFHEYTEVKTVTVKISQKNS
# HPGD inh: blocks human HPGD enzyme activity; P15428; purified HPGD, NADH fluorescence kinetic, PGE2 substrate; Potency, µM, for inactives: at the top dose activity change, negative = inhibition, usual class: inhibitors; 4.3% of 150,000 active; active means well fitted inhibition curve with a large enough effect, not every such curve was filed as active; inconclusive means small, poorly fitted or top-dose-only effect, or another doubt; inactive means no such curve, though single readings can be large or run the other way; further: potency means the concentration at half of the fitted maximal effect; on the % scale 0 is the no-effect control and ±100 the full control effect
# Target sequence (P15428 whole entry, looked up): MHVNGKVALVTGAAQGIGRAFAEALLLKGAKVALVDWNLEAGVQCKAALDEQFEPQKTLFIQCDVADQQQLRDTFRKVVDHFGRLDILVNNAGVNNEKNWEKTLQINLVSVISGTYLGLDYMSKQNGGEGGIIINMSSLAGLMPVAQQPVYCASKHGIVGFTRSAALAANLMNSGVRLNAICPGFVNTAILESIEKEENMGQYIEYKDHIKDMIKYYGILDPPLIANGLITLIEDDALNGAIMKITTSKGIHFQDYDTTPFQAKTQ
#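 NADH formation kinetics: reaction with 30 uM PGE2 and 1 mM NAD+ (final), 20 nM enzyme, Tris-HCl pH 8 with Tween 20, after 15 min compound preincubation at room temperature. Fluorescence change, last versus first of five reads.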
# * marks the source's active call; other numbers are inactive results; ? = inconclusive; . = no result shown; ! = a repeat was not active; [ ] = dose if it differs, or a comment. Unless noted, the call rests on the fitted dose curve; in most records, active means well fitted curve in the direction sought with a large enough effect; inconclusive means small, poorly fitted or top-dose-only effect, or another doubt; inactive means no such curve, though single readings can be large; an effect the other way counts as inactive or inconclusive.
SMILES,PNC assembly inh,CBFb-RUNX1 inh,HTT cytoprotect,HttQ103 aggreg,ALDH1A1 inh,HPGD inh
O=C(COC(=O)CC(c1ccccc1)c1ccccc1)Nc1ccc(F)c(F)c1,.,-4%,-195%,-22%,-3%,.
Cc1ccc2nc(NC(=O)Cc3cccs3)sc2c1,50,-14%,-4%,-11%,7.9µM*,-21%
O=C(CSc1nc2ccccc2s1)NNC(=S)Nc1ccccc1,?,6%,10%[10 µM],-6%,8.9µM*,?
CCOC(=O)c1c(NC(=O)CSc2n[nH]c(-c3ccco3)n2)sc(C)c1C,37,-11%,3%,-22%,-13%,16µM*
O=C(Cn1c(NCCCO)nc2ccccc21)c1cccc(Br)c1,27,4%,-16%,6%,28µM*,-25%
Fc1cccc(CN2CCN(c3ncccn3)CC2)c1,14,5%,-3%,9%,13µM*,-14%
Cc1cc(C(F)(F)F)c(C#N)c(SCC(=O)Nc2nc3ccccc3s2)n1,24,-5%,9%[10 µM],-11%,-2%,-22%
O=C(c1ccc(=O)n(Cc2ccccc2)n1)N1CCN(C/C=C/c2ccccc2)CC1,-107*,-4%,?,-4%,?,-3%
O=C(O)c1ccc(COc2ccccc2C=C2C(=O)c3ccccc3C2=O)cc1,-20,-11%,-1%[10 µM],-11%,?,10µM*
N#CC(C#N)=C1C=CC=CN1/C(=C\c1ccco1)C(=O)c1ccc(Br)cc1,1,3%,32%[10 µM],?,?,16µM*
CC(C)(/C=N/O)/[N+]([O-])=C/C=[N+](\[O-])C(C)(C)/C=N/O,-13,-1%,-8%[0.074 µM],8%,?,-15%
CC1CCN(c2nnc(N3CCC(C)CC3)c3ccccc23)CC1,.,14%,-2%,2%[9.22 µM],11%,.
CCc1ccc(C2C(C#N)=C(N)SC(N)=C2C#N)s1,13,3%,-1%,-31%,?,28µM*
COc1cccc(NC=C2C(=O)OC(C)(C)OC2=O)c1,-17,5%,3%,0%[9.22 µM],10µM*,-8%
CN(C)C(=O)[C@H]1C[C@@H]1[C@H](NC(=O)OCc1ccccc1)c1ccccc1,.,7%,-7%,.,-12%,-7%
COc1ccccc1-c1nnc(Nc2nc3c(OC)cccc3s2)o1,-87*,-14%,-71%[10 µM],-18%,?,?
CCNc1ncc2nc(-c3cccc(C#N)c3)c(=O)n(C)c2n1,.,.,-11%,.,?,?
CC(=O)OCC1OC(C#Cc2ccc(C)cc2C)C=CC1OC(C)=O (centres undefined),.,11%[13.1 µM],28%[10 µM],.,?,.
Cc1cc2n(n1)SC(Nc1cc(Cl)ccc1Cl)N2 (centres undefined),-100*,0%,5%[10 µM],2%,3.5µM*,-19%
O=C(O)C1=C[C@H](c2csc3ccccc23)C[C@H](OCCCCO)O1,.,16%,1%[10 µM],-6%[9.22 µM],?,.
CCOc1cc(/C=N/Nc2cccc(C(=O)O)c2)ccc1OC(=O)c1ccccc1,.,-17%,-9%,-7%[9.22 µM],40µM*,.
CC(C)C(NC(=S)Nc1ccccc1)C(=O)O (centres undefined),?,-1%,10%[10 µM],6%,4%,32µM*
CCN(CC)c1ccc(C2N(C(=O)N3CCOCC3)CCN2S(=O)(=O)c2ccc(C)cc2)cc1 (centres undefined),?,-8%,-17%,10%,7.9µM*,-3%
CCSC1=N/C(=C\c2ccc(C)s2)C(=O)S1,-15,-7%,20%[10 µM],5%,?,-21%
NC(=O)COC(=O)c1ccc2c(c1)S(=O)(=O)N=C1CCCCCN12,-1,-19%,-1%[10 µM],-7%,8.9µM*,-7%
SMILES,PNC assembly inh,CBFb-RUNX1 inh,HTT cytoprotect,HttQ103 aggreg,ALDH1A1 inh,HPGD inh
Cc1cccc(NC(=S)NCc2cccs2)c1,.,-1%,5%,-5%,-2%,.
Cc1ccc(O)c(N=Nc2ccccc2)n1,.,10%,-33%,.,?,22µM*!
CC[C@H](C)[C@H](NC(=O)[C@H](CCCNC(=N)N)NC(=O)[C@@H]1CCCN1C(=O)[C@H](Cc1ccccc1)NC(=O)[C@H](Cc1cnc[nH]1)NC(=O)[C@H](CCCNC(=N)N)NC(=O)[C@@H](NC(=O)[C@H](C)NC(=O)[C@H](CCC(=O)O)NC(=O)[C@H](CC(N)=O)NC(=O)[C@@H](N)CCCCN)C(C)C)C(=O)N[C@@H](Cc1c[nH]c2ccccc12)C(=O)N[C@@H](CC(C)C)C(=O)O,.,2%,.,.,.,.
O=c1[nH]c2ccccc2c(O)c1O,.,-20%,?,-20%,0.56µM*,.
Cc1ccc(NC(=O)c2ccccc2NC(=O)Cc2ccccc2)cc1,?,1%,0%[10 µM],-19%,-7%,-1%
O=C(Cc1cccs1)N1CCN(c2ccc([N+](=O)[O-])cc2)CC1,.,-11%,-43%,-7%,25µM*,.
CSC1=C(C#N)C2(CCCC2)C(C#N)=C(N)N1,23,4%,9%,-19%,?,-5%
CCOC(=O)C1=C(N)OC2=C(C(=O)CC(C)(C)C2)C1c1ccc(CC)s1 (centres undefined),.,-3%,-27%,6%,6%,.
CCc1cc2c(=O)c(-c3ccc4c(c3)OCCO4)c(C)oc2cc1OS(C)(=O)=O,5,-5%,-7%[10 µM],?,4.5µM*,-22%
CCOc1ccc2c(c1)nc(SCC(=O)c1ccc(Br)s1)n2C,57,-6%,-3%,-12%,18µM*,?
O=C(c1ccc(Br)s1)N1CCN(C/C=C/c2ccccc2)CC1,-3,22%,-25%,?,18µM*,-24%
O=C(NC(=S)Nc1nc2ccccc2s1)c1cccs1,-100*,-11%,-36%[10 µM],26%,3.5µM*,-18%
COc1ccc(C2=NN(C(N)=S)C(c3ccco3)C2)cc1 (centres undefined),.,-20%,3%,13%,18µM*,.
O=c1c(-c2cc(F)cc(F)c2)nc2cncnc2n1C1CC1,.,.,12%,.,9%,.
COc1ccc([N+](=O)[O-])c2c1CCN2C(=O)CC[C@H](N)C(=O)O,.,21%[21.7 µM],?,.,10%,-5%
CCOC(=O)N1c2ccccc2C=CC1OCC (centres undefined),1,10%,.,-6%,2%,-14%
CN(C)c1ccc(/C=C/c2ccc3c4ccccc4ccc3[n+]2-c2ccccc2)cc1,.,.,-45%[10 µM],4µM*,13µM*,.
CCC1C(=O)N=C(SCC(=O)NC2CCCCC2)NC1=O (centres undefined),.,-1%,-16%[10 µM],-5%[9.22 µM],25µM*,.
O=C(O)/C=C\C=C/c1ccc2c(c1)OCO2,.,.,-6%[10 µM],.,-9%[13.5 µM],-25%
Cc1c(CN2CCCC(CO)(Cc3cccc(Cl)c3)C2)cnn1C (centres undefined),.,-16%,-12%[10 µM],7%[9.22 µM],11%,.
O=C(O)c1cccc2cccc(-c3cccc4cccc(C(=O)O)c34)c12,.,.,-1%[10 µM],.,4%[13.5 µM],-9%
